# Laboratory results as given in PubChem BioAssay (EPA / NIEHS).
# Records with an inconclusive call do not appear. The source made the active and inactive calls. How the source made its calls, unless noted: active means hit-call score of the fitted dose curve at least 0.9, where 1 is the maximum; inactive means score below 0.9.
# Tested on: not listed separately
# Test: ATG_VDRE_CIS: Attagene CIS-FACTORIAL HepG2 Assay for human Vitamin D Receptor Element (VDRE) (AID 2282968)
# Conditions: HepG2 VDRE cis-reporter transcription, actives raise or lower the signal
# Procedure, shortened: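 Reporter mRNA induction, quantified by capillary electrophoresis of fluorescently labelled RT-PCR products, was read 24 h after dosing HepG2 cells carrying transiently transfected cis-regulated reporter units; gain or loss relative to DMSO.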
SMILES,outcome,AC50
CCCCCCCCCCCC#N,inactive,–
O=C(NC(=O)c1c(F)cccc1F)Nc1ccc(Oc2ccc(C(F)(F)F)cc2Cl)cc1F,inactive,–
CC1CCCC1.[C-]#[O+].[C-]#[O+].[C-]#[O+].[Mn],inactive,–
CCCCNP(N)(N)=S,inactive,–
CC(=O)C=Cc1ccccc1,–,100 µM (active)
CCC(=O)c1ccc(Cl)cc1,inactive,–
Nc1ccccc1C(=O)Oc1ccc2ccccc2c1,inactive,–
C=CC(=O)OC,inactive,–
CC(C)CCCCCCCOC(=O)c1ccccc1C(=O)OCCCCCCCC(C)C,inactive,–
N#CCNCC#N,inactive,–
CN(C)N,inactive,–
CN1C[C@H](C(=O)N[C@]2(C)O[C@@]3(O)[C@@H]4CCCN4C(=O)[C@H](Cc4ccccc4)N3C2=O)C=C2c3cccc4[nH]cc(c34)C[C@H]21,–,0.966 µM (active)
O=[N+]([O-])C=Cc1ccccc1,–,10.7 µM (active)
Nc1ccc(Cl)c(Cl)c1,inactive,–
O=C(O)CCl,inactive,–
Nc1cc(Cl)cc(Cl)c1,inactive,–
O=[N+]([O-])c1ccc(Cl)cc1,inactive,–
Cc1ccc(C)c2ccccc12,inactive,–
COC(=O)COc1ccc(Cl)cc1Cl,inactive,–
[CH3][Sn]([Cl])([Cl])[Cl],inactive,–
CC(=O)c1cc2c(cc1C)C(C)(C)C(C)CC2(C)C (stereo not given),inactive,–
Nc1ccc(-c2ccc(N)c(N)c2)cc1N,inactive,–
c1cc(OCC2CO2)ccc1Cc1ccc(OCC2CO2)cc1 (stereo not given),–,8.36 µM (active)
C=CC(=O)OCCCCOC(=O)C=C,–,33.5 µM (active)
c1ccc2c(c1)CCCC2,inactive,–
C[C@]12CC[C@H]3[C@@H](CC[C@@]45O[C@@H]4C(O)=C(C#N)C[C@]35C)[C@@H]1CC[C@@H]2O,–,33.9 µM (active)
O=[N+]([O-])c1cc([N+](=O)[O-])c2ccccc2c1,inactive,–
O=C(O)C(Br)Br,inactive,–
C=CC(=O)OCCO,–,116 µM (active)
CCCCCCCCCCCCCCCC[N+](C)(C)C,–,9.16 µM (active)

# Biological target: Nuclear receptor subfamily 1 group I member 3 (Homo sapiens) (UniProt Q14994)
# Sequence (Q14994 whole entry, looked up): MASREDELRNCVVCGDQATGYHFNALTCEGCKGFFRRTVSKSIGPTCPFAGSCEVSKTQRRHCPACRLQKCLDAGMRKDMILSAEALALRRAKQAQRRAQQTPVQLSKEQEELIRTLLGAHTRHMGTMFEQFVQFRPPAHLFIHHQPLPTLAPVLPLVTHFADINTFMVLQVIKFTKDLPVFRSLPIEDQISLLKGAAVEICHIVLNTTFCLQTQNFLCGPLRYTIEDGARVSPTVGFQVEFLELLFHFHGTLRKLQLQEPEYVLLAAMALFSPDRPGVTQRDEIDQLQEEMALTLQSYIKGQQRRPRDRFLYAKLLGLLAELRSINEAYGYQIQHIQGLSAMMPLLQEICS
# Test: ATG_CAR_TRANS: Attagene TRANS-FACTORIAL HepG2 Assay for human Constitutive Androstane Receptor (CAR) (AID 2282969; active means hit-call score of the fitted dose curve at least 0.9, where 1 is the maximum;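 further: activators raise reporter mRNA above DMSO so AC50 marks induction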)
# Conditions: HepG2 Attagene TRANS-FACTORIAL CAR reporter
# Procedure, shortened: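 Readout is reporter mRNA induction, quantified by fluorescent primer extension and capillary electrophoresis after RT-PCR. Cells were HepG2 transiently carrying chimeric NR-Gal4 constructs with GAL4-UAS reporters, treated for 24 h; activity scored upward from DMSO.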
row,SMILES,outcome
1,CCCCCCCCCCCC#N,inactive
2,CC1CCCC1.[C-]#[O+].[C-]#[O+].[C-]#[O+].[Mn],inactive
3,CC(=O)C=Cc1ccccc1,inactive
4,CCC(=O)c1ccc(Cl)cc1,inactive
5,C=CC(=O)OC,inactive
6,O=[N+]([O-])C=Cc1ccccc1,inactive
7,CC(O)CN(CC(C)O)CC(C)O (stereo not given),inactive
8,Cc1ccc(C)c2ccccc12,inactive
9,[CH3][Sn]([Cl])([Cl])[Cl],inactive
10,CCOC(=O)C1OC1(C)c1ccccc1 (stereo not given),inactive
11,[Cl][Sb]([Cl])[Cl],inactive
12,CC(C)[C@@H](C(=O)O[C@@H](C#N)c1cccc(Oc2ccccc2)c1)c1ccc(Cl)cc1,inactive
13,C[C@]12CC[C@H]3[C@@H](CC[C@@]45O[C@@H]4C(O)=C(C#N)C[C@]35C)[C@@H]1CC[C@@H]2O,inactive
14,CCCCCCCCCCCCCCCC[N+](C)(C)C,inactive

# Biological target: Estrogen receptor (Homo sapiens) (UniProt P03372)
# Sequence (P03372 whole entry, looked up): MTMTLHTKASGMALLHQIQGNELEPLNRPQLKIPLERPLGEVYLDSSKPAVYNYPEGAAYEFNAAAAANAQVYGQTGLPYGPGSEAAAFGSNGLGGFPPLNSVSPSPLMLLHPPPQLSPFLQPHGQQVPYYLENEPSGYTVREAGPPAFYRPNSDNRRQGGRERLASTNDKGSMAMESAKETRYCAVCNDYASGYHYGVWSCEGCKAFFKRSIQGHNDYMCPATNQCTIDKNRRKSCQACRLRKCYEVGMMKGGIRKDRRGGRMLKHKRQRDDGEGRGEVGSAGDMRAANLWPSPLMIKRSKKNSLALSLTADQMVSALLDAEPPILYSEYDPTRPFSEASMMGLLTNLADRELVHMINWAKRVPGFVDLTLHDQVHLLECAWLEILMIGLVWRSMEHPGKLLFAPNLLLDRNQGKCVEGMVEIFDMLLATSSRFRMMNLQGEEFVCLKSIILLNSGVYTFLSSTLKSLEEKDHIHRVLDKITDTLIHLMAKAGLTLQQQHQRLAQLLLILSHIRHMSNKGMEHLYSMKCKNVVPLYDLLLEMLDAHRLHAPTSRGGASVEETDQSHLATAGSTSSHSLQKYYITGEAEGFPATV
# Test: ATG_ERa_TRANS: Attagene TRANS-FACTORIAL HepG2 Assay for human Estrogen Receptor alpha (ERa) (AID 2282970; active means hit-call score of the fitted dose curve at least 0.9, where 1 is the maximum)
# Conditions: HepG2 Attagene TRANS ERa GAL4 reporter, mRNA
# Procedure, shortened: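 Human liver HepG2, transient transfection of multiple GAL4-UAS reporter units; TRANS format (exogenous NR-Gal4 chimera). 24 h dosing. Readout: reporter mRNA, RT-PCR, 6-FAM primer extension, HpaI digest, capillary electrophoresis. Positive direction vs DMSO.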
SMILES,outcome,AC50
CCCCNP(N)(N)=S,inactive,–
Nc1ccccc1C(=O)Oc1ccc2ccccc2c1,–,12.8 µM (active)
N#CCNCC#N,inactive,–
CCCCOP(=O)(O)OCCCC,inactive,–
c1ccc2c(c1)CCCC2,inactive,–
COc1ncc(F)c2nc(S(=O)(=O)Nc3c(F)cccc3F)nn12,inactive,–

# Biological target: X-box-binding protein 1 (Homo sapiens) (UniProt P17861)
# Sequence (P17861 whole entry, looked up): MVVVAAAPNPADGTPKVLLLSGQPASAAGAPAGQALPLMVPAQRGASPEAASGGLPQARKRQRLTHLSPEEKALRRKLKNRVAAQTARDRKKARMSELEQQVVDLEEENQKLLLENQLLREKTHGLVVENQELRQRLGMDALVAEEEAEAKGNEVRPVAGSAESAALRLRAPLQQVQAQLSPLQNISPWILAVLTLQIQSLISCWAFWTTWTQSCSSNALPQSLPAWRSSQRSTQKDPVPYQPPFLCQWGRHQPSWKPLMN
# Test: ATG_Xbp1_CIS: Attagene CIS-FACTORIAL HepG2 Assay for human X-box Binding Protein 1 (XBP1) (AID 2282972)
# Conditions: HepG2 XBP1 cis-element reporter, Attagene multiplex; actives raise or lower the signal
# Procedure, shortened: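 HepG2 cells transiently transfected with multiple cis-element reporter units report endogenous TF activity; 24 h exposure, then reporter mRNA measured by RT-PCR, 6-FAM labelling, HpaI digestion and capillary electrophoresis. Bidirectional fitting versus DMSO.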
SMILES,AC50,outcome
CCCCCCCCCCCC#N,173 µM (active),–
O=C(NC(=O)c1c(F)cccc1F)Nc1ccc(Oc2ccc(C(F)(F)F)cc2Cl)cc1F,–,inactive
CC1CCCC1.[C-]#[O+].[C-]#[O+].[C-]#[O+].[Mn],–,inactive
CCCCNP(N)(N)=S,–,inactive
CC(=O)C=Cc1ccccc1,–,inactive
CCC(=O)c1ccc(Cl)cc1,–,inactive
Nc1ccccc1C(=O)Oc1ccc2ccccc2c1,–,inactive
CC(C)CCCCCCCOC(=O)c1ccccc1C(=O)OCCCCCCCC(C)C,–,inactive
N#CCNCC#N,–,inactive
O=[N+]([O-])C=Cc1ccccc1,20.3 µM (active),–
Nc1ccc(Cl)c(Cl)c1,–,inactive
CCCCOP(=O)(O)OCCCC,–,inactive
Nc1cc(Cl)cc(Cl)c1,–,inactive
C=CCO,–,inactive
COC(=O)COc1ccc(Cl)cc1Cl,–,inactive
[CH3][Sn]([Cl])([Cl])[Cl],–,inactive
CC(=O)c1cc2c(cc1C)C(C)(C)C(C)CC2(C)C (stereo not given),66.6 µM (active),–
Nc1ccc(-c2ccc(N)c(N)c2)cc1N,–,inactive
c1cc(OCC2CO2)ccc1Cc1ccc(OCC2CO2)cc1 (stereo not given),19.8 µM (active),–
C=CC(=O)OCCCCOC(=O)C=C,–,inactive
c1ccc2c(c1)CCCC2,–,inactive
CCOC(=O)C1OC1(C)c1ccccc1 (stereo not given),–,inactive
[Cl][Sb]([Cl])[Cl],143 µM (active),–
COc1ncc(F)c2nc(S(=O)(=O)Nc3c(F)cccc3F)nn12,–,inactive
CC(C)[C@@H](C(=O)O[C@@H](C#N)c1cccc(Oc2ccccc2)c1)c1ccc(Cl)cc1,–,inactive
C[C@]12CC[C@H]3[C@@H](CC[C@@]45O[C@@H]4C(O)=C(C#N)C[C@]35C)[C@@H]1CC[C@@H]2O,60 µM (active),–
O=[N+]([O-])c1cc([N+](=O)[O-])c2ccccc2c1,–,inactive
O=C(O)C(Br)Br,–,inactive
C=CC(=O)OCCO,131 µM (active),–
CCCCCCCCCCCCCCCC[N+](C)(C)C,–,inactive
